Vaccinia Venus: inhibitors of vaccinia virus (Venus reporter). Vaccinia virus Venus reporter expression, fluorescence. Potency, µM (doses to about 36.5 µM), for inactives: at the top dose activity change, negative = inhibition, most hits filed as inhibitors. 330,000 compounds, 0.46% hits. AID 720580; calls by dose curve; tested in A549 cells; also: potency is read from the fitted curve at half-maximal effect; nearly all actives have a fitted effect of over 30% in size
HCV inhibitor: inhibitors of hepatitis C virus infection | 340,000 compounds, 3.4% hits | Huh7.5.1 HCVcc-Cre infection, luciferase reporter, 44 h | Potency, µM (top dose mostly 41.8 µM), inactives show at the highest dose activity change, negative = inhibition, usual class: inhibitors; active = well fitted inhibition curve with a large enough effect; inconclusive = small, poorly fitted or top-dose-only effect, or another doubt; inactive = no such curve, though single readings can be large or run the other way; also: potency is read from the fitted curve at half-maximal effect
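HCVcc-Cre virus at an moi near 0.5 was added right after compound to cells cultured 4 h from seeding (1,000 cells/well). Luciferase activity was determined 44 h later, 15 min after substrate addition at RT.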
HCMV inh: human cytomegalovirus inhibition | AID 1259415 | activity change, negative = inhibition, % at 57.5 µM | 410,000 compounds, 4.5% hits | HFF cells, HCMV-luciferase reporter, 72 h; hits give low values; in the data active = activity change below about -60%; inconclusive = no clear call, values can overlap the other calls; inactive = above about -39%
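Screen run at 2 compound doses on HFFs infected with reporter HCMV, MOI 1 PFU/cell. Luciferase activity from cell lysates at 72 h post infection gave inhibition relative to buffer-only and Salinomycin wells.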
FMDV antiviral: blocks foot and mouth disease virus; 410,000 compounds, 1.2% hits; Potency, µM (highest dose often 57.9 µM), without a hit: at the top dose activity change, negative = inhibition, actives largely listed as inhibitors; AID 1159524; FMDV antiviral cell-based qHTS; calls by dose curve; tested in HEK293T cells; also: read-out not given here; potency is read from the fitted curve at half-maximal effect; nearly all actives have a fitted effect of over 45% in size
VACV mCherry inh: vaccinia inhibition (mCherry reporter); Vaccinia virus mCherry reporter infection, fluorescence; AID 720579; 310,000 compounds, 0.63% hits; Potency, µM (highest dose often 36.5 µM), inactives show top-dose activity change, negative = inhibition, most hits filed as inhibitors; calls by dose curve; tested in A549 cells; also: potency is read from the fitted curve at half-maximal effect; nearly all actives have a fitted effect of over 35% in size
* = called active by the depositor; i = inactive; ? = inconclusive; / = no result shown. Most compounds without a hit are left out; they make up all but 7.3% or so of the library. % is scaled to controls: 0 for no effect and ±100 for the full control effect.

SMILES	Vaccinia Venus	HCV inhibitor	HCMV inh	FMDV antiviral	VACV mCherry inh
CCC(C)NC(=O)c1c(C)oc2nc(C)nc(N3CCOCC3)c12 (configuration not stated)	-9%	/	6	30%	-9%
Cc1ccc(CNC(=O)c2ccc(COc3ccccc3)cc2)cc1	-14%	4%	-63*	15%	i
FC(F)(F)c1cnc(NNC(=S)Nc2ccccc2)c(Cl)c1	-28%	/	-24	?	-19%
Cc1nc(SCC(=O)N2CCN(c3ccccc3)CC2)c2oc3ccccc3c2n1	-16%	10µM*	0	25µM*	/
CCN(CC)C(=O)c1sc(NC(=O)c2nc3ncccn3n2)c(C(=O)OC)c1C	-9%	/	-15	0%	-8%
COc1cccc(CNC(=O)[C@@H]2[C@@H](CO)[C@@H]3Cn4c(ccc(-c5cncnc5)c4=O)[C@H]2N3C(C)=O)c1	/	/	-101*	/	/
CCC(C)(C)C1CCc2c(sc(N)c2C(N)=O)C1 (configuration not stated)	-24%	?	-76*	?	-20%
CC1CN(S(=O)(=O)c2cccc(C(=O)Nc3ccc(N4CCCCC4)cc3)c2)CC(C)O1 (configuration not stated)	-10%	/	36	-16%	-3%
Cc1c(C(C)C)c(=O)n(-c2ccccc2)n1C	/	/	-3	/	/
CC(=O)c1c(O)cc(O)c(C(C)=O)c1O	-5%	3.5µM*	/	?	-14%
CCN1CCN(CCCNC(=O)c2ccc3c(c2)NC(=O)/C(=C\c2cccc(C)c2)S3)CC1	/	1.8µM*	?	-23%	/
O=S1(=O)N[C@H](Cc2ccccc2)COc2cc(N3CCOCC3)ccc21	/	/	11	/	/
O=C1C(c2cc(=O)c3ccccc3[nH]2)=C(O)c2ccccc21	?	8%	13	-12%	?
CCOc1ccc(C(C(=O)NCC2CCCO2)N(Cc2cccc(OC)c2)C(=O)c2snc(C(N)=O)c2N)cc1 (configuration not stated)	-22%	-20%	15	3%	-15%
Cc1ccc([C@H]2C[C@@H](O)[C@H](n3cc(COC(=O)c4ccccc4)nn3)CN2C(=O)C2CCCCC2)cc1	-25%	/	2	-24%	i
O=C(O)CCSc1nc2ccccc2n1-c1ccccc1	-6%	7%	31	-11%	-10%
Cn1c(C(=O)N2CCCC(C(=O)NCc3ccc4c(c3)OCO4)C2)cc2sccc21 (configuration not stated)	-23%	?	-13	0%	-1%
CCOC(=O)Cc1csc(NC(=O)c2ccc(NC(C)=O)cc2)n1	-3%	-6%	-3	-12%	/
CNc1ncnc2c1ncn2[C@H]1CN(CCOC)C[C@@H](CO)O1	3%	/	-3	-17%	-1%
CCOC(=O)C1=C(CN(C)Cc2ccccc2)NC(=O)NC1c1ccc(OC(C)C)cc1 (configuration not stated)	3%	/	-20	?	3%
CCOC(=O)C1=CCC(c2ccccc2)N(S(=O)(=O)c2ccccc2C)C1 (configuration not stated)	-6%	/	-21	6%	i
CCCOc1ccccc1OCC(=O)Nc1ccc(S(=O)(=O)N2CCCC2)cc1	-1%	10µM*	-17	0%	-11%
CCc1ccccc1NC(=O)CN1C(=O)c2ccccc2Sc2ncccc21	-13%	/	-1	-20%	-13%
O=C(C[C@@H]1C/C=C\C[C@@H](NC(=O)OCC2c3ccccc3-c3ccccc32)C(=O)OC[C@@H](Cc2ccccc2)NC1=O)NCCO	-18%	2µM*	-32	-11%	i
Cc1ccc(-c2nc(-c3ccccn3)no2)cc1Cl	-14%	-22%	-64*	-84%	-13%
SMILES	Vaccinia Venus	HCV inhibitor	HCMV inh	FMDV antiviral	VACV mCherry inh
Cc1cc(C)c(NS(=O)(=O)c2ccccc2)c(C)c1NS(=O)(=O)c1ccccc1	-14%	?	-72*	-2%	-28%
O=c1c(Cl)c(Cl)cnn1Cc1ccccc1Cl	?	2.8µM*	-101*	25µM*	?
CC(C)(C)N=C1NC(=NC(C)(C)C)c2ccccc21	-24%	?	-63*	-13%	?
O=C(NNC(=O)c1ccccc1O)c1ccc(-c2ccc([N+](=O)[O-])cc2)o1	?	?	?	-11%	10µM*
CCCCOC(=O)c1ccc(NC(=O)CSc2nc3c(c(=O)[nH]2)CCCC3)cc1	7%	/	-7	-14%	7%
CN1CCN(C2Cc3cc(F)ccc3Sc3ccc(Cl)cc32)CC1 (configuration not stated)	/	-13%	-9	?	/
O=C(COc1ccccc1[N+](=O)[O-])OCC(=O)N1CCC(Cc2ccccc2)CC1	-8%	23%	33	-13%	-18%
CNC(=O)c1c(NC(=O)c2ccc(S(=O)(=O)N(C)c3ccccc3)cc2)sc2c1CCN(C(C)C)C2	/	11µM*	0	-25%	/
C#CCOCCOCCOCCNc1nc(N2CCN(C(=O)CCCCCCCCCCNC(=O)[C@H]([C@@H](C)CC)n3cc(CCCCN=C(N)N)nn3)CC2)nc(N2CCN(C(=O)CCCCCCCCCCNC(=O)[C@H](CCCCN)n3cc(C)nn3)CC2)n1	7.1µM*	?	/	35µM*	?
Cc1ccc(CNC(=O)c2c(Nc3ccccc3C)sc(C(=O)c3ccc(F)cc3)c2N)cc1	?	/	-75*	-13%	11µM*
CCc1nc2ccc(C(=O)NCCOc3ccc(OC)cc3)cn2c1N(C)CCCc1ccccc1	-16%	/	-30	-12%	-23%
Cc1cccc(C)c1NC(=O)CN1CCN(c2ccc(C(F)(F)F)cn2)CC1	-11%	/	?	-23%	12%
CCOc1ccc(S(=O)(=O)N(CC)CC)cc1N	/	10%	-81*	1%	/
CCOc1ccc(C2C(=O)N(C3CCCCCC3)CC(=O)N2Cc2ccc(C)cc2)cc1OC (configuration not stated)	-9%	/	?	-14%	-8%
COc1ccc(S(=O)(=O)Nc2ccc3ccccc3c2)cc1C	/	11µM*	-13	22%	/
O/N=C(/CCc1ccccc1)c1ccc2c(c1)OCCO2	-9%	-5%	99	32%	?
Cc1ccc(NC(=O)Nc2c(C)[nH]c(=O)[nH]c2=O)cc1Cl	-4%	-17%	-9	-9%	-17%
CCc1ccc(C(=O)c2cn(CC(=O)NCCc3ccc(OC)c(OC)c3)c3nc(C)ccc3c2=O)cc1	-4%	/	5	-7%	0%
CN(c1ccccc1)S(=O)(=O)c1ccc(NC(=O)CC(=O)c2ccccc2)cc1	-7%	?	-33	40µM*	i
Cn1nc([N+](=O)[O-])nc1Oc1ccc2ccccc2c1	/	8%	-65*	-6%	/
CC(C)COc1cccc(C(=O)N(C)CC(=O)Nc2cccc3ccccc23)c1	-16%	-3%	-18	-18%	-24%
COc1ccc(OC)c(N2Cc3cc(C)c(C)cc3C2)c1	-5%	22µM*	7	0%	-14%
COc1ncc2nc(-c3ccc(F)cc3)c(=O)n(-c3ccccc3)c2n1	/	/	/	-12%	/
